# From PubChem BioAssay
# CHT PAM = allosterically activates the human high affinity choline transporter | Q9GZV3 | CHT-expressing cells, membrane potential dye, choline EC20; stronger effect = higher value; LV-AA mutant CHT in HEK293 cells | B-score at 10 µM | 0.49% of 310,000 active;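 active means initial fluorescence not abnormally high and integrated response B-score, plate-corrected, over 3 SD above library mean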
# Target sequence (Q9GZV3 whole entry, looked up): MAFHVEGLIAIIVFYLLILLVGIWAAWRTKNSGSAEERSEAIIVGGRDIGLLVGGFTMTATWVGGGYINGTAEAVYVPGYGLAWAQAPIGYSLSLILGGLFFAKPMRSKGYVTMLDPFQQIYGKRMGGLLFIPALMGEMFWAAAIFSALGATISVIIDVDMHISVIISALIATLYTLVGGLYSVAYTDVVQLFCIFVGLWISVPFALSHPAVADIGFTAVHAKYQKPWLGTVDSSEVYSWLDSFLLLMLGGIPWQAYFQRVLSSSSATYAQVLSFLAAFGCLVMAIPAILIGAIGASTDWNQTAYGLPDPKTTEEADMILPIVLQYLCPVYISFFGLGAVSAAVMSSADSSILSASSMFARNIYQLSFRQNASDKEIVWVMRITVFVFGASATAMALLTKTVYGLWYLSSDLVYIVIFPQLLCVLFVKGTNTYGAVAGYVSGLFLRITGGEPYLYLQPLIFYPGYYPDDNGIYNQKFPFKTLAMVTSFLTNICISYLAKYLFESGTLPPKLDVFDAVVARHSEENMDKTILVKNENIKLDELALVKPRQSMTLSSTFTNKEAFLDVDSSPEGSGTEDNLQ
# ANO1 activ = mouse TMEM16A channel activation, primary screen; Q8BHY3; HEK293 TMEM16A/YFP-H148Q/I152L, iodide quench fluorescence; stronger effect = lower value; B-score at 10 µM; 0.3% of 340,000 active; AID 623877;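 active means fluorescence-ratio B-score plate-corrected deviation score at least 3 library SD below zero, with starting fluorescence score within 5 deviations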;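 further: channel opened by trigger with iodide after compound preincubation; score built on the fluorescence ratio of max minus min over baseline; more negative score means more quench and so TMEM16A activation or potentiation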
# Kir21 inh = blocks the mouse Kir2.1 inward-rectifier potassium channel; AID 1672; 0.85% of 310,000 active; HEK293-Kir2.1, FluxOR thallium flux fluorescence; stronger effect = lower value; B-score at 10 µM; P35561;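 active means fluorescence ratio B-score at or below minus 3 SD of library scores, with starting-brightness B-score within 2 SD, cut at about -4.2 in these data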;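 further: channel flux triggered by added potassium and thallium sulfate stimulus; B-score of peak minus minimum fluorescence over baseline after thallium stimulus; more negative B-score means stronger Kir2.1 block with less thallium influx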
# ANO1 block = inhibitors of mouse TMEM16A calcium-activated chloride channel; Q8BHY3; HEK293 TMEM16A/YFP iodide influx fluorescence, ionomycin; normalized B-score (activity score, 25-100; higher = stronger inhibition) at 10 µM; 1.2% of 310,000 active; AID 588511;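 active means ratio plate-corrected score three or more library SD toward inhibition, starting fluorescence score within five deviations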;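 further: score derived from kinetic fluorescence span divided by baseline fluorescence per well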
# CHT inh = human CHT choline transport inhibition. B-score at 10 µM. 0.86% of 310,000 active. Q9GZV3. CHT-expressing cells, membrane potential dye, choline response; stronger effect = lower value;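 active means B-score over 3 SD under the library average, and starting fluorescence ratio not unusually high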;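 further: choline stimulus applied at its EC90 after an EC20 pre-addition; B-score computed on integrated fluorescence ratio after choline addition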
# GPR7 antagonist = blocks human GPR7 receptor signaling; GPR7-expressing cells, fluorescence antagonist assay; AID 1861; 1.1% of 290,000 active; inhibition, % at 4.4 µM; P48145; in the data active means inhibition above about 16%, passing the limit was not always enough;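 further: cells stimulated with the agonist NPW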
# GPR7 antag conf = human GPR7 antagonism, confirmation assay | shares compounds with GPR7 antagonist | GPR7-expressing cells, calcium fluorescence antagonist mode | inhibition, % at 4.4 µM | 52% of 2,400 active | AID 1952; in the data active means inhibition above about 24%;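 further: stimulated with the GPR7 agonist NPW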
# MCHR1 antag = antagonizes human MCHR1, a GPR7 antagonist counter-screen | shares compounds with GPR7 antagonist | MCHR1-expressing cells, fluorescence antagonist assay | inhibition, % at 4.4 µM | 62% of 2,400 active; in the data active means inhibition above about 22%
# A number is an active result; – = inactive; · = no result shown. Only some compounds are listed: those with a hit (about 3.7% of all), similar ones and a draw of the others.
SMILES,CHT PAM,ANO1 activ,Kir21 inh,ANO1 block,CHT inh,GPR7 antagonist,GPR7 antag conf,MCHR1 antag
O=C(CN(C(=O)c1csnn1)c1cccc(F)c1)NC1CCCC1,–,–,–,–,–,28,–,–
COc1ccccc1-c1cc(C(=O)NC2CCN(C)CC2)c2ccc(Cl)c(C)c2n1,–,–,–,–,–,43,69,81
O=C(NC1CCCCC1)C(c1ccncc1)N(Cc1ccc2c(c1)OCO2)C(=O)c1cnsn1 (stereo not given),–,–,–,–,–,26.1,30.3,–
O=C(NCCc1ccccc1)C1CCCN(S(=O)(=O)c2cnc[nH]2)C1 (stereo not given),–,–,–,–,–,–,·,·
CCS(=O)(=O)c1ncc(Cl)c(C(=O)Nc2ccc(S(=O)(=O)N(C)c3ccccc3)cc2)n1,–,–,–,–,–,61.3,96.2,98.4
Cc1cc(Nc2nnnn2-c2ccccc2)n(-c2ccccc2)n1,–,–,–,–,–,–,·,·
CN(C)c1ccc(/C=C/c2ccc3c4ccccc4ccc3[n+]2-c2ccccc2)cc1,·,–,·,·,·,43,79,78
COc1ccc(OCC(=O)Nc2ccccc2C(=O)Nc2ccc(C(=O)O)cc2)cc1,–,–,–,–,–,–,·,·
C[C@@H](NC(=O)c1nc[nH]c1C(=O)NC1CCN(C(=O)OC(C)(C)C)CC1)c1ccccc1,·,–,·,·,·,·,·,·
CCOC(=O)N1CN(C(=O)OCC)CN(C(=O)OCC)C1,–,–,–,–,–,17.8,–,–
CCOc1ccc(NS(=O)(=O)c2ccc(C(=O)NCC3(N4CCCCC4)CCCCC3)cc2)cc1,–,–,–,–,–,58,–,34
CC(C)(C)OC(=O)NCCc1nnc(SCC(N)=O)o1,–,–,–,–,–,–,·,·
COc1ccc(CCNC(=O)COC(=O)c2ccc(Br)o2)cc1OC,–,–,–,–,–,29,–,–
Clc1ccccc1Nc1ncnc2c1nnn2Cc1ccccc1,–,–,–,–,–,34,–,–
CCN(CC(=O)Nc1c(F)cccc1F)C(=O)C1CCN(c2ncnc3sc(C)c(C)c23)CC1,–,–,–,–,–,·,·,·
O=S(=O)(c1ccccc1)[C@@]1(c2ccc(Br)cc2)C[C@@H]2ON=C(c3ccccc3)[C@@H]2C1,–,–,–,–,–,·,·,·
CCc1cc(C(=O)OC)c(NC(=O)CCCC(=O)O)s1,–,–,–,–,–,26,–,–
CCOC(=O)Cn1c(=O)oc2cc(S(=O)(=O)Nc3ccc(F)cc3)ccc21,–,–,–,–,–,25.0,41.6,36.8
C/C(=N/NC(=O)c1ccccn1)c1ccncc1,–,–,–,–,–,–,·,·
CC(C)c1ccc(NC(=O)CSc2n[nH]c(=O)n2-c2cccnc2)cc1,–,–,–,–,–,–,·,·
O=C(CSc1nnc(Cc2cccs2)n1Cc1ccco1)Nc1cccc(Cl)c1,–,–,–,–,–,21,25,33
Cc1c(NC(=O)C(C)OC(=O)c2ccc(Br)o2)c(=O)n(-c2ccccc2)n1C (stereo not given),–,–,–,–,–,–,·,·
O=C(CSC(=S)N1CCCC1)N/N=C/c1c(O)[nH]c(=S)[nH]c1=O,·,–,·,·,·,·,·,·
CC(C(=O)N1CCN(Cc2ccc3c(c2)OCO3)CC1)c1ccc([N+](=O)[O-])cc1 (stereo not given),–,–,–,–,–,27,27,27
O=C(Nc1csc([N+](=O)[O-])c1)Nc1ccccc1Cl,–,–,–,–,–,41,51,62
COc1ccc(C(CNC(=O)c2cccc(S(=O)(=O)Nc3ccc(F)cc3)c2)N(C)C)cc1 (stereo not given),·,–,·,·,·,·,·,·
COc1ccc(N2CCc3c(C)nc4c(OC)cc(OC)cc4c32)c(OC)c1,–,–,–,–,–,–,·,·
Cc1cccc(C)c1NC(=O)c1c(C)nn(-c2ccccc2)c1Cl,–,–,–,–,–,–,·,·
